Measurements: PubChem BioAssay (NCI)
This is part of a sample that, as a whole, favours compounds with a hit. Of some 79,000 tested, about 15% had one in any assay. Active and inactive are the calls of the source. No stated cut-off is given here; in the data, active means growth inhibition above about 70%; inactive means the rest.

Assay: NCI Yeast Anticancer Drug Screen. Data for the bub3 strain (AID 167)
Conditions: S. cerevisiae bub3 mutant strain, at 5.0 µM (retest, dose inferred, filed as 0.5), active compounds read high
Summary of the method: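 Steps: expose the mutant yeast strain to compound; grow alongside vehicle-treated cultures; measure growth; express inhibition against the vehicle cultures.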

Structure (SMILES) | growth inhibition
N#Cc1c(SCc2ccc(Cl)cc2)nsc1Nc1ccc(Cl)cc1 | 86% (active)
CC(CO)(Nc1ccc([N+](=O)[O-])cc1[N+](=O)[O-])C(=O)O (stereo not given) | 1% (inactive)
O=[N+]([O-])/C(C(Cl)=C(Cl)Cl)=C(/Nc1ccccc1)Sc1ccccc1 | 51% (inactive)
CC(SCc1ccccc1)C(=O)O (stereo not given) | -21% (inactive)
O=C1C2(Cl)C(Cl)=C(Cl)C1(Cl)C1(Cl)C(Cl)=C(Cl)C(=O)C21Cl (stereo not given) | 21% (inactive)
O=C(CNC(=O)c1ccccc1)Oc1c(Cl)c(Cl)c(Cl)c(Cl)c1Cl | 1% (inactive)
CN(C)c1nc(NNS(=O)(=O)c2ccc(N)cc2)nc(N(C)C)n1 | -6% (inactive)
CC1(C(Cl)(Cl)Cl)C=CC(O)(C#CC2(O)C=CC(C)(C(Cl)(Cl)Cl)C=C2)C=C1 (stereo not given) | 98% (active)
COCCN1C(=O)C2c3[nH]c4ccccc4c3C3CCC(C(C)(C)C)CC3C2C1=O (stereo not given) | -4% (inactive)
Cc1nc(N)sc1N=Nc1cccc(Cl)c1Cl | -2% (inactive)
ClC1=C(Cl)C2c3ccccc3C1c1ccccc12 | -9% (inactive)
C=C/C=C/CC=C | -60% (inactive)
C/C(=N\NC(=S)NCc1ccccc1)c1nccnc1C | 52% (inactive)
COC(=O)c1cc(OC)c(OC)c(OC)c1 | 2% (inactive)
Nc1nc2c(ccc3ccccc32)s1 | -22% (inactive)
N=C(N)c1ccc(N=Nc2cc(/C=C/c3ccccc3)ccc2O)cc1 | 2% (inactive)
O=C1NC(=O)N(c2ccc([N+](=O)[O-])cc2)C1=O | 6% (inactive)
O=C(Nc1cc(Cl)cc(Cl)c1)OCCCl | 41% (inactive)
Cc1[nH]nc(-c2ccon2)c1N=O | 56% (inactive)
O=C(O)CCC(=O)c1ccc(C2CCCC2)c2ccccc12 | -13% (inactive)

Structure (SMILES) | growth inhibition
CC12CC(Br)(Br)C(=O)C3C1CCCC32 | 74% (active)
O=[N+]([O-])c1ccc(NSc2ccccc2)cc1 | 10% (inactive)
CCC1CCC(CC)C1=O (stereo not given) | 2% (inactive)
Cc1cc(C(C)(CC(C)C)c2ccc(O)c(C)c2)ccc1O | 98% (active)
N#CC1C(=O)SC2c3ccccc3C(=O)c3ccccc3C12 (stereo not given) | -8% (inactive)
COc1ccc(C2C3=C(CCCC3=O)Oc3cc4c(cc32)OCO4)cc1 (stereo not given) | -2% (inactive)
CCC(c1cccc(O)c1)C(CC)c1cccc(O)c1 (stereo not given) | 59% (inactive)
CCCCCCCCCCCC1C(C#N)C(=O)NC(=O)C1C#N (stereo not given) | 78% (active)
O=C(NNC(=O)c1cccc(C(=O)NNC(=O)c2ccc(Cl)c(Cl)c2)n1)c1ccc(Cl)c(Cl)c1 | 61% (inactive)
CCOC(=O)CCC(NC(=O)c1ccc(NC(OC)c2nc3cc(C(F)(F)F)ccc3nc2-c2ccccc2)cc1)C(=O)OCC (stereo not given) | 84% (active)
CCOC(=O)c1c(C)[nH]c(CO)c1C | 4% (inactive)
S=C(NC(=S)Nc1ccc(Cl)cc1)Nc1ccc(Cl)cc1 | -4% (inactive)
O=S(=O)(c1ccc(OCC(O)COc2ccc(S(=O)(=O)c3ccc(OCC4CO4)cc3)cc2)cc1)c1ccc(OCC2CO2)cc1 (stereo not given) | -4% (inactive)
C=C(C)C(=O)OC1CC2=CC(CC3(C)OC3C3OC(=O)C(=C)C13)OC2=O (stereo not given) | 1% (inactive)
c1ccc2c(c1)C[n+]1ccc3ccccc3c1-c1c3ccccc3cc[n+]1C2 | -2% (inactive)
CCN(CC)CCOC(=O)Cc1cccc2c(=O)cc(-c3cccs3)oc12 | 4% (inactive)
C=C1C(=O)OC2C/C(C)=C/CC/C(C)=C/CCC3(COC(C)=O)OC3CC12 (stereo not given) | 11% (inactive)
CN1C=CC(C(O)(c2ccccc2)c2ccccc2)CC1 (stereo not given) | -5% (inactive)
OCc1cccc2c1Oc1ccccc1S2 | 11% (inactive)
COC(=O)c1[nH]c(=O)c(C#N)c(C(=O)OC)c1C(=O)c1ccc(Cl)c(Cl)c1 | -22% (inactive)

Same assay, conditions: S. cerevisiae bub3 mutant strain, at 50.0 µM (retest, dose inferred, filed as 5.0), active compounds read high

Structure (SMILES) | growth inhibition
N#Cc1c(SCc2ccc(Cl)cc2)nsc1Nc1ccc(Cl)cc1 | 98% (active)
CC(CO)(Nc1ccc([N+](=O)[O-])cc1[N+](=O)[O-])C(=O)O (stereo not given) | 99% (active)
O=[N+]([O-])/C(C(Cl)=C(Cl)Cl)=C(/Nc1ccccc1)Sc1ccccc1 | 99% (active)
CC(SCc1ccccc1)C(=O)O (stereo not given) | -2% (inactive)
O=C1C2(Cl)C(Cl)=C(Cl)C1(Cl)C1(Cl)C(Cl)=C(Cl)C(=O)C21Cl (stereo not given) | 92% (active)
O=C(CNC(=O)c1ccccc1)Oc1c(Cl)c(Cl)c(Cl)c(Cl)c1Cl | 45% (inactive)
CN(C)c1nc(NNS(=O)(=O)c2ccc(N)cc2)nc(N(C)C)n1 | -8% (inactive)
CC1(C(Cl)(Cl)Cl)C=CC(O)(C#CC2(O)C=CC(C)(C(Cl)(Cl)Cl)C=C2)C=C1 (stereo not given) | 97% (active)
COCCN1C(=O)C2c3[nH]c4ccccc4c3C3CCC(C(C)(C)C)CC3C2C1=O (stereo not given) | 94% (active)
Cc1nc(N)sc1N=Nc1cccc(Cl)c1Cl | 23% (inactive)
ClC1=C(Cl)C2c3ccccc3C1c1ccccc12 | 98% (active)
C=C/C=C/CC=C | -46% (inactive)
C/C(=N\NC(=S)NCc1ccccc1)c1nccnc1C | 99% (active)
COC(=O)c1cc(OC)c(OC)c(OC)c1 | 70% (active)
Nc1nc2c(ccc3ccccc32)s1 | 52% (inactive)
N=C(N)c1ccc(N=Nc2cc(/C=C/c3ccccc3)ccc2O)cc1 | 98% (active)
O=C1NC(=O)N(c2ccc([N+](=O)[O-])cc2)C1=O | 5% (inactive)
O=C(Nc1cc(Cl)cc(Cl)c1)OCCCl | 88% (active)
Cc1[nH]nc(-c2ccon2)c1N=O | 90% (active)
O=C(O)CCC(=O)c1ccc(C2CCCC2)c2ccccc12 | 46% (inactive)

Structure (SMILES) | growth inhibition
CC12CC(Br)(Br)C(=O)C3C1CCCC32 | 59% (inactive)
O=[N+]([O-])c1ccc(NSc2ccccc2)cc1 | 98% (active)
CCC1CCC(CC)C1=O (stereo not given) | 4% (inactive)
Cc1cc(C(C)(CC(C)C)c2ccc(O)c(C)c2)ccc1O | 97% (active)
N#CC1C(=O)SC2c3ccccc3C(=O)c3ccccc3C12 (stereo not given) | 27% (inactive)
COc1ccc(C2C3=C(CCCC3=O)Oc3cc4c(cc32)OCO4)cc1 (stereo not given) | 79% (active)
CCC(c1cccc(O)c1)C(CC)c1cccc(O)c1 (stereo not given) | 88% (active)
CCCCCCCCCCCC1C(C#N)C(=O)NC(=O)C1C#N (stereo not given) | 86% (active)
O=C(NNC(=O)c1cccc(C(=O)NNC(=O)c2ccc(Cl)c(Cl)c2)n1)c1ccc(Cl)c(Cl)c1 | 80% (active)
CCOC(=O)CCC(NC(=O)c1ccc(NC(OC)c2nc3cc(C(F)(F)F)ccc3nc2-c2ccccc2)cc1)C(=O)OCC (stereo not given) | 84% (active)
CCOC(=O)c1c(C)[nH]c(CO)c1C | 8% (inactive)
S=C(NC(=S)Nc1ccc(Cl)cc1)Nc1ccc(Cl)cc1 | 2% (inactive)
O=S(=O)(c1ccc(OCC(O)COc2ccc(S(=O)(=O)c3ccc(OCC4CO4)cc3)cc2)cc1)c1ccc(OCC2CO2)cc1 (stereo not given) | -2% (inactive)
C=C(C)C(=O)OC1CC2=CC(CC3(C)OC3C3OC(=O)C(=C)C13)OC2=O (stereo not given) | 43% (inactive)
c1ccc2c(c1)C[n+]1ccc3ccccc3c1-c1c3ccccc3cc[n+]1C2 | 4% (inactive)
CCN(CC)CCOC(=O)Cc1cccc2c(=O)cc(-c3cccs3)oc12 | 14% (inactive)
C=C1C(=O)OC2C/C(C)=C/CC/C(C)=C/CCC3(COC(C)=O)OC3CC12 (stereo not given) | 97% (active)
CN1C=CC(C(O)(c2ccccc2)c2ccccc2)CC1 (stereo not given) | -3% (inactive)
OCc1cccc2c1Oc1ccccc1S2 | 73% (active)
COC(=O)c1[nH]c(=O)c(C#N)c(C(=O)OC)c1C(=O)c1ccc(Cl)c(Cl)c1 | 90% (active)
